# Measured values as given in PubChem BioAssay (EPA / NIEHS).
# Inconclusive results are not listed. Activity calls are given as the source filed them. How the source made its calls, unless noted: active means hit-call score of the fitted dose curve at least 0.9, where 1 is the maximum; inactive means score below 0.9.
# Experiments:
# [1] = target: Nucleoli Translocation, AR (gene 367) (UniProt P10275); test: UPITT_HCI_U2OS_AR_TIF2_Nucleoli_Antagonist: University of Pittsburgh U2OS Androgen Receptor-Transcriptional Intermediary Factor 2 (AR-TIF2) Antagonism High Content Imaging Assay for Nucleoli Translocation (AID 2283997; active means hit-call score of the fitted dose curve at least 0.9, where 1 is the maximum)
# How it was run: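 An antagonist-mode imaging screen: engineered U2OS (AR-RFP, TIF2-GFP) exposed to 20 uM compound, 0.2% DMSO. Activity reflects nucleolar red fluorescence change relative to DHT baseline.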
# [2] = target: Nucleoli Translocation, AR (gene 367) (UniProt P10275); test: UPITT_HCI_U2OS_AR_TIF2_Nucleoli_Agonist: University of Pittsburgh U2OS Androgen Receptor-Transcriptional Intermediary Factor 2 (AR-TIF2) Agonism High Content Imaging Assay for Nucleoli Translocation (AID 2283998; active means hit-call score of the fitted dose curve at least 0.9, where 1 is the maximum)
# How it was run: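 High-content images quantify nucleolar accumulation of RFP-fused AR in cells also expressing GFP-TIF2; the endpoint is fitted as signal gain versus DMSO controls across final concentrations of 0.195 to 50 uM.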
# [3] = target: Ratio of Nucleoli Translocation and Cytoplasm, AR (gene 367) (UniProt P10275); test: UPITT_HCI_U2OS_AR_TIF2_Nucleoli_Cytoplasm_Ratio_Antagonist: University of Pittsburgh U2OS Androgen Receptor-Transcriptional Intermediary Factor 2 (AR-TIF2) Antagonism High Content Imaging Assay for Ratio of Nucleoli Translocation and Cytoplasm (AID 2283999; active means hit-call score of the fitted dose curve at least 0.9, where 1 is the maximum;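 further: antagonists lower the DHT-driven ratio of nucleolar to cytoplasmic red signal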)
# How it was run: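 This antagonist-mode endpoint tracks AR-RFP localisation, the nucleolus-to-cytoplasm intensity ratio, in TIF2-GFP-coexpressing U2OS cells. DMSO stays at or below 0.5%; testing spans 20 uM single-dose and 0.195–50 uM series, with DHT setting the activity baseline.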
# [4] = CCTE_Harrill_HTTr_Viability_MCF7: CCTE's 6-hour Cell Viability Assessment for the High-Throughput Transcriptomics (HTTr) Platform, in MCF-7 cells cultured in DMEM + 10% fetal bovine serum, Harrill Lab (AID 2284010)
# How it was run: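 Eight-point concentration series, six-hour exposure. Propidium iodide exclusion imaged to assess membrane integrity as a cytotoxicity readout; bidirectional fitting was done with DMSO as negative control and activity baseline.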
# [5] = CCTE_Harrill_HTTr_Apoptosis_MCF7: CCTE's 6-hour Apoptosis Assessment for the High-Throughput Transcriptomics (HTTr) Platform, in MCF-7 cells cultured in DMEM + 10% fetal bovine serum, Harrill Lab (AID 2284011)
# How it was run: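 Apoptosis in MCF-7 cells grown in DMEM with 10% fetal bovine serum was scored after a six hour exposure by high content imaging of caspase-3/7 activation (CellEvent Caspase 3/7 Green), with DMSO serving as negative control and baseline.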
# [6] = CCTE_Harrill_HTTr_CellCount_MCF7: CCTE's Cell Proliferation Assessment for the High-Throughput Transcriptomics (HTTr) Platform, Harrill Lab (AID 2284012; active means hit-call score of the fitted dose curve at least 0.9, where 1 is the maximum;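 further: count of Hoechst-stained nuclei per well by high-content imaging in MCF-7 cells; cells exposed to compound for six hours; intended direction is loss of nuclei count meaning fewer cells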)
# How it was run: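 For this full-screen endpoint, MCF-7 cultures received eight compound dilutions for six hours. Well nuclei counts from Hoechst imaging were analyzed relative to DMSO.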
# [7] = target: Ratio of Nucleoli Translocation and Cytoplasm, AR (gene 367) (UniProt P10275); test: UPITT_HCI_U2OS_AR_TIF2_Nucleoli_Cytoplasm_Ratio_Agonist: University of Pittsburgh U2OS Androgen Receptor-Transcriptional Intermediary Factor 2 (AR-TIF2) Agonism High Content Imaging Assay for Ratio of Nucleoli Translocation and Cytoplasm (AID 2284000; active means hit-call score of the fitted dose curve at least 0.9, where 1 is the maximum;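 further: hits raise the red nucleolar to cytoplasm ratio above vehicle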)
# How it was run: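 Primary screen at 20 uM final (0.2% DMSO), then triplicate confirmation and dose-response from 0.195 to 50 uM final (0.5% DMSO). Cells: U2OS with AR-RFP and TIF2-GFP. Endpoint is the nucleoli/cytoplasm red-fluorescence ratio, gain-of-signal vs DMSO.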
# [8] = test system: DIO1 (gene 1733); test: CCTE_GLTED_hDIO1: CCTE's human Deiodinase 1 (DIO1) Inhibition Assay, Great Lakes Toxicology and Ecology Division (GLTED) Lab (AID 2283987; active means hit-call score of the fitted dose curve at least 0.9, where 1 is the maximum;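 further: isolated human DIO1 enzyme in a cell-free setup rather than cells; enzyme activity read as free iodide liberated from substrate via Sandell-Kolthoff colorimetry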)
# How it was run: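 Chemicals are tested on human DIO1 without cells for 3 h. Uninhibited enzyme frees iodide, which speeds cerium(IV) reduction by arsenic and is read by spectrophotometry.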
# [9] = CCTE_Shafer_MEA_acute_spike_number: CCTE's Neural Acute Assay for Total Number of Spikes, Shafer Lab (AID 2284008);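 further: curve fitted for decrease in spike count so AC50 reflects inhibitors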
# How it was run: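 Using an adaptive detector set to 8x rms noise, spikes were counted in 40-min windows before and after compound addition (0.03-40 uM) to rat cortical networks at 37 C; the well-level change from baseline was analysed relative to DMSO.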
# [10] = CCTE_Shafer_MEA_acute_firing_rate_mean: CCTE's Neural Acute Assay for Mean Firing Rate, Shafer Lab (AID 2284009);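 further: analyzed for loss of signal so actives lower firing rate relative to DMSO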
# How it was run: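 Spontaneous spiking of primary rat cortical networks, DIV 13/15, 37 C. Compound 0.03-40 uM, n ≥3 wells; 40 min baseline vs 40 min treated. Endpoint fitted in loss-of-signal direction against DMSO.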
# [11] = CCTE_Harrill_HTTr_Viability_PRF_DMEM_24hr: (Pilot) CCTE's 24-hour Cell Viability Assessment for the High-Throughput Transcriptomics (HTTr) Platform, in MCF-7 cells cultured in phenol red-free DMEM + 10% charcoal-stripped fetal bovine serum, Harrill Lab (AID 2283980)
# How it was run: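 Propidium iodide exclusion imaged at 24 h after dosing scores viability; cells were MCF-7 grown in phenol red-free DMEM plus 10% charcoal-stripped serum, tested in eight concentrations, fitted in both directions against DMSO.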
# [12] = CCTE_Harrill_HTTr_Apoptosis_DMEM_6hr: (Pilot) CCTE's 6-hour Apoptosis Assessment for the High-Throughput Transcriptomics (HTTr) Platform, in MCF-7 cells cultured in DMEM + 10% fetal bovine serum, Harrill Lab (AID 2283981)
# How it was run: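 MCF-7 cells grown in DMEM + 10% FBS were exposed for 6 hours to an eight-point dilution series. CellEvent Caspase 3/7 Green signal was imaged; activity fitted bidirectionally against DMSO.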
# [13] = CCTE_Harrill_HTTr_Apoptosis_DMEM_12hr: (Pilot) CCTE's 12-hour Apoptosis Assessment for the High-Throughput Transcriptomics (HTTr) Platform, in MCF-7 cells cultured in DMEM + 10% fetal bovine serum, Harrill Lab (AID 2283982)
# How it was run: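 Caspase-3/7 activity was measured by high-content imaging (CellEvent Caspase 3/7 Green) after a 12-hour exposure of MCF-7 cells grown in DMEM with 10% FBS. Eight-point concentration series, fitted bidirectionally against vehicle.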
# [14] = CCTE_Harrill_HTTr_Apoptosis_DMEM_24hr: (Pilot) CCTE's 24-hour Apoptosis Assessment for the High-Throughput Transcriptomics (HTTr) Platform, in MCF-7 cells cultured in DMEM + 10% fetal bovine serum, Harrill Lab (AID 2283983)
# How it was run: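 Caspase-3/7 activity read by high-content imaging (CellEvent Green reagent) 24 h after dosing. MCF-7 cells grown in DMEM with 10% FBS received an eight-point concentration series; fits were bidirectional versus DMSO.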
# [15] = CCTE_Harrill_HTTr_Apoptosis_PRF_DMEM_6hr: (Pilot) CCTE's 6-hour Apoptosis Assessment for the High-Throughput Transcriptomics (HTTr) Platform, in MCF-7 cells cultured phenol red-free DMEM + 10% charcoal-stripped fetal bovine serum, Harrill Lab (AID 2283984)
# How it was run: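 Caspase-3/7 activity (CellEvent Green) read by high-content imaging 6 h after dosing, eight concentrations. Cells: MCF-7, phenol red-free DMEM with 10% charcoal-stripped serum. Curves fit both directions against DMSO.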
# [16] = CCTE_Harrill_HTTr_Apoptosis_PRF_DMEM_24hr: (Pilot) CCTE's 24-hour Apoptosis Assessment for the High-Throughput Transcriptomics (HTTr) Platform, in MCF-7 cells cultured in phenol red-free DMEM + 10% charcoal-stripped fetal bovine serum, Harrill Lab (AID 2283986)
# How it was run: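 Eight concentrations tested for 24 h on MCF-7 grown in charcoal-stripped serum, phenol red-free DMEM. High content imaging of CellEvent Caspase 3/7 Green signal gives apoptosis read-out, fitted both ways relative to DMSO.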
# [17] = CCTE_Simmons_MITO_basal_resp_rate: CCTE's HepG2 Seahorse XF Respirometric Screening Assay at Basal Respiratory State, Simmons Lab (AID 2284001); details: actives raise or lower the signal
# How it was run: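 Readout is oxygen consumption rate after test compound injection, measured by Seahorse XF in HepG2 cells. Seven concentrations from 125 nM up to 100 uM final are tested, and activity in either direction is fitted against DMSO.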
# [18] = CCTE_Simmons_MITO_max_resp_rate: CCTE's HepG2 Seahorse XF Respirometric Screening Assay at Maximal Respiratory State [uncoupled], Simmons Lab (AID 2284002); details: actives raise or lower the signal
# How it was run: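 Uncoupled (FCCP) respiration of HepG2 cells served as the endpoint, with measurements at 6-minute intervals across a 72-minute run and compounds dosed at 7 concentrations up to 100 uM final.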
# [19] = CCTE_Simmons_MITO_inhib_resp_rate: CCTE's HepG2 Seahorse XF Respirometric Screening Assay at Inhibited Respiratory State [full ETC block], Simmons Lab (AID 2284006); details: actives raise or lower the signal
# How it was run: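 Test chemicals at seven final concentrations (125 nM–100 uM) in three biological replicates, with DMSO as vehicle. HepG2 oxygen consumption was then tracked on a Seahorse XF96 for 72 min through FCCP and rotenone/antimycin A phases, with the inhibited-phase rate as the endpoint.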
# [20] = CCTE_Simmons_MITO_viability: CellTiter-Glo Viability Assessment for CCTE's HepG2 Seahorse XF Respirometric Screening Assay [post-hoc], Simmons Lab (AID 2284007; active means hit-call score of the fitted dose curve at least 0.9, where 1 is the maximum;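 further: cells exposed to chemical for 90 min before the ATP read; actives lower ATP signal relative to DMSO baseline meaning reduced viability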)
# How it was run: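 Post-hoc viability check on the HepG2 respirometry plates: luciferase-based ATP signal measured once, after 90 min compound exposure spanning 125 nM–100 uM final. Activity was referenced to DMSO as baseline.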
# Chain of Nucleoli Translocation, AR (gene 367) (P10275 whole entry, looked up, the tested form may be a part): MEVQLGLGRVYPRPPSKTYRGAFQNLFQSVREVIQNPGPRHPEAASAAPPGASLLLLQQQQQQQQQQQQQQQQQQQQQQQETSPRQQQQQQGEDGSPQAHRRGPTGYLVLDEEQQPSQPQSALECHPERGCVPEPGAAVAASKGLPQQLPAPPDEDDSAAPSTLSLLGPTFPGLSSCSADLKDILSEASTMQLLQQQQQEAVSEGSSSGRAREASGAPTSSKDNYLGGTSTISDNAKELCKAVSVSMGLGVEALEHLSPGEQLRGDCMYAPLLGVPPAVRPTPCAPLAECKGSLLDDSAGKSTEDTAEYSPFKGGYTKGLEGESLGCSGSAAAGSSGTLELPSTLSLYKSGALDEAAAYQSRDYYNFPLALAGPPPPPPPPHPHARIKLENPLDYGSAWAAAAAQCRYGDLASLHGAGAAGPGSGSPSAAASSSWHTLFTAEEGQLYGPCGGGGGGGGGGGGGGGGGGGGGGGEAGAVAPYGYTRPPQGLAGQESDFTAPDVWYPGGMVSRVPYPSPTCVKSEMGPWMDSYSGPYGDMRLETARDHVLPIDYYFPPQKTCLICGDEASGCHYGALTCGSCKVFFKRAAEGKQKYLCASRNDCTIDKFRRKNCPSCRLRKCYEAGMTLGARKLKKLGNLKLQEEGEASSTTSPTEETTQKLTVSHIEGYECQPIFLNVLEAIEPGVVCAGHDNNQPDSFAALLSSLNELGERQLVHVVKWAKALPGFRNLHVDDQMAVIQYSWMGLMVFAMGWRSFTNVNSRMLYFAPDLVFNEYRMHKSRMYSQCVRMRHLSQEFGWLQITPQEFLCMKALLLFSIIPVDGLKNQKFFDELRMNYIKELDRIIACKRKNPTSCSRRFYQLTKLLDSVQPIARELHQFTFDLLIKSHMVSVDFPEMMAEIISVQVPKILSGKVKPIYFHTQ
# Chain of Ratio of Nucleoli Translocation and Cytoplasm, AR (gene 367) (P10275 whole entry, looked up): as the sequence (P10275 whole entry, looked up, the tested form may be a part) above
smiles,measurement,setting,value
C=CCCCCCCCCCCCC,outcome,[1],inactive
same,outcome,[2],inactive
same,outcome,[3],inactive
same,outcome,[4],inactive
same,outcome,[5],inactive
same,outcome,[6],inactive
O=C(Oc1ccccc1)c1cccc(C(=O)Oc2ccccc2)c1,outcome,[1],inactive
same,outcome,[2],inactive
same,outcome,[3],inactive
same,outcome,[7],inactive
same,outcome,[4],inactive
same,outcome,[5],inactive
same,outcome,[6],inactive
Cc1ccc(-c2cc(C(F)(F)F)nn2-c2ccc(S(N)(=O)=O)cc2)cc1,AC50,[8],170 µM (active)
same,AC50,[1],26.6 µM (active)
same,outcome,[2],inactive
same,outcome,[3],inactive
same,outcome,[7],inactive
same,AC50,[9],6.27 µM (active)
same,AC50,[10],6.27 µM (active)
same,outcome,[4],inactive
same,outcome,[5],inactive
same,outcome,[6],inactive
CCN(CC)CCOc1ccc(C(=C(Cl)c2ccccc2)c2ccccc2)cc1,AC50,[11],50.3 µM (active)
same,AC50,[12],81.1 µM (active)
same,AC50,[13],83.4 µM (active)
same,AC50,[14],66.2 µM (active)
same,AC50,[15],79.6 µM (active)
same,AC50,[16],68.3 µM (active)
same,AC50,[8],70.7 µM (active)
same,outcome,[1],inactive
same,outcome,[2],inactive
same,outcome,[3],inactive
same,outcome,[7],inactive
same,outcome,[17],inactive
same,AC50,[18],91 µM (active)
same,outcome,[19],inactive
same,AC50,[20],84.2 µM (active)
same,AC50,[9],2.58 µM (active)
same,AC50,[10],2.62 µM (active)
same,outcome,[4],inactive
same,outcome,[5],inactive
CCC(C)N(C)C(=O)c1cc2ccccc2c(-c2ccccc2Cl)n1 (stereo not given),outcome,[1],inactive
same,outcome,[2],inactive
same,outcome,[3],inactive
same,outcome,[7],inactive
same,outcome,[4],inactive
same,outcome,[5],inactive
same,outcome,[6],inactive
Cc1cc(Cc2ccc(N)c(C)c2)ccc1N,outcome,[17],inactive
same,AC50,[18],50 µM (active)
same,outcome,[19],inactive
CCCCOC(=O)CCCCC(=O)OCCCC,outcome,[4],inactive
same,outcome,[5],inactive
same,outcome,[6],inactive
